# Measurements reported in PMC5540273 (PLoS ONE, 2017).
# Several values for one entry are separate records, joined by “and”; a condition that tells them apart may be missing. Equal values may be shown once. Read-outs that look alike come from different tables or passages of the source.
# Columns and labels:
# Settings in all cases: concentration: 1 μM, replicates: in singlicate, n = 1
# TLK2 = test system: TLK2
# TNIK = test system: TNIK
# TNK1 = test system: TNK1
# TNK2 = test system: TNK2
# TNNI3K = test system: TNNI3K
# TRKA = test system: T1, TRKA
# T1 construct: gene NTRK1
# TRKB = test system: TRKB
# TRKC = test system: T2, TRKC
# T2 construct: gene NTRK3
# TRPM6 = test system: TRPM6
# TSSK1B = test system: TSSK1B
# 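Also: KINOMEscan kinase panel screen.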
SMILES,%Inh (TLK2),%Inh (TNIK),%Inh (TNK1),%Inh (TNK2),%Inh (TNNI3K),%Inh (TRKA),%Inh (TRKB),%Inh (TRKC),%Inh (TRPM6),%Inh (TSSK1B),%Inh (TLK2; 1 µM),%Inh (TNIK; 1 µM),%Inh (TNK1; 1 µM),%Inh (TNK2; 1 µM),%Inh (TNNI3K; 1 µM),%Inh (TRKA; 1 µM),%Inh (TRKB; 1 µM),%Inh (TRKC; 1 µM),%Inh (TRPM6; 1 µM),%Inh (TSSK1B; 1 µM)
CCc1ccnc(/C=C/c2n[nH]c3cc(Sc4ccccc4C(=O)NC)ccc23)c1,0%,5%,48%,0%,5%,56%,0%,0%,4%,0%,,,,,,,,,,
CC(C)Oc1ccc2c(-c3ccnc(Nc4ccc(N5CCN(C)CC5)cc4)n3)cnn2n1 [GW696155],95.1%,32%,60%,46%,9%,54%,39%,42%,43%,79%,,,,,,,,,,
[2H]C([2H])(c1cccc(C(F)(F)F)c1C)n1ccn2c(=O)nc(N3CCOCC3)cc12 [GSK2336394],0%,0%,4%,7%,0%,0%,0%,0%,53%,0%,,,,,,,,,,
Nc1nccc(-c2c(-c3ccc(F)cc3)ncn2C2CCN(CC(F)(F)F)CC2)n1 [SB-236560],0%,6%,0%,10%,0%,70%,35%,18%,0%,0%,,,,,,,,,,
Cl.Nc1ncnc2occ(-c3ccc(NC(=O)Nc4cc(C(F)(F)F)ccc4F)cc3)c12 [SB-707548],4%,67%,46%,20%,90.8%,100%,94.1%,100%,0%,0%,,,,,,,,,,
Cc1cccc(-c2nc(-c3ccc(S(C)(=O)=O)cc3)sc2-c2ccncc2)c1,13%,36%,0%,0%,0%,6%,0%,0%,9%,0%,,,,,,,,,,
COCCNC(=O)c1ccc(-c2cc(C(=O)NC3CC3)cc(F)c2C)cc1 [GW868318],0%,0%,40%,16%,11%,27%,43%,30%,20%,0%,,,,,,,,,,
Cc1cccc(Cn2ccn3c(=O)cc(N4CCOCC4)nc23)c1 [GSK2297542],5%,0%,0%,23%,2%,0%,0%,12%,33%,0%,,,,,,,,,,
CC(C)(CN)c1nc(-c2ccc(Cl)c(O)c2)c(-c2ccncc2)[nH]1.O=C(O)C(F)(F)F [SB-477794],,,,,,,,,,,10% and 4%,89% and 87%,0% and 84%,0% and 5%,85% and 77%,0% and 49%,75% and 32%,55% and 46%,69% and 54%,17% and 0%
CC(=O)Nc1ccc(COc2ccc(Nc3ccnc4cc(-c5ccccn5)ccc34)cc2)cc1.Cl [GW440148],25%,0%,6%,37%,2%,14%,11%,25%,42%,1%,,,,,,,,,,
Fc1ccc(-c2ncn(CCCN3CCOCC3)c2-c2ccccn2)cc1 [SB-211742],0%,0%,24%,0%,0%,0%,0%,0%,0%,0%,,,,,,,,,,
CCc1nc(-c2cccc(C)c2)c(-c2ccnc(NCc3ccccc3)c2)s1,0%,24%,0%,0%,0%,0%,0%,0%,0%,22%,,,,,,,,,,
O=C(Nc1cccc(-c2nn3ncccc3c2-c2ccnc(Nc3cccc(C(F)(F)F)c3)n2)c1)c1c(F)cccc1F [GSK299495],0%,14%,90.5%,49%,8%,0%,39%,20%,33%,5%,,,,,,,,,,
Cn1cc(-c2ccc3c(c2)CCN3C(=O)Cc2ccccc2Cl)c2c(N)ncnc21 [GSK2608885],0%,69%,100%,74%,64%,42%,0%,0%,33%,17%,,,,,,,,,,
Cc1c2ccc(N(C)c3ccnc(Nc4cccc(S(N)(=O)=O)c4)n3)cc2nn1Cc1ccccc1.Cl.Cl [GW787226],12%,88%,62%,0%,3%,0%,0%,0%,41%,1%,,,,,,,,,,
CC(C)(C)n1cnc2c(N)ncnc21 [SKF-97359],2%,0%,16%,40%,0%,74%,47%,18%,3%,0%,,,,,,,,,,
CNc1ncnc2[nH]ncc12 [SKF-18355],0%,17%,0%,0%,0%,0%,0%,0%,23%,0%,,,,,,,,,,
Cc1cn2c(=O)cc(N3CCOCC3)nc2n1Cc1cccc(Cl)c1Cl [GSK2334006],0%,0%,0%,12%,0%,17%,0%,0%,0%,29%,,,,,,,,,,
O=c1cc(N2CCOCC2)nc2n(Cc3cccc(C(F)(F)F)c3)ccn12 [GSK2297543],3%,0%,0%,11%,6%,20%,0%,0%,0%,16%,,,,,,,,,,
COC(=O)Nc1nc2cc(Oc3ccc(NC(=O)Nc4cc(F)ccc4F)cc3)ccc2[nH]1.Cl [GW701424],3%,0%,0%,11%,81%,5%,68%,76%,0%,0%,,,,,,,,,,
N#Cc1ccc(-c2cc(-c3c[nH]nc3-c3ccccn3)ccn2)cc1 [GW693028],0%,75%,0%,12%,31%,0%,4%,16%,0%,16%,,,,,,,,,,
NCC(NC(=O)c1cc(-c2cn[nH]c2)c(-c2ccnc3[nH]ccc23)s1)c1ccccc1.O=C(O)C(F)(F)F.O=C(O)C(F)(F)F (stereo not drawn) [GSK1325775],14%,39%,0%,0%,0%,76%,57%,57%,45%,33%,,,,,,,,,,
O=c1cc(N2CCOCC2)nc2n(Cc3cccc4ccccc34)ccn12 [GSK2333389],0%,0%,0%,6%,0%,0%,0%,19%,2%,13%,,,,,,,,,,
COc1ccc(Nc2nccc(N3CCC(NC(=O)Nc4cccc(C(C)=O)c4)C3)n2)cc1 (stereo not drawn) [GSK1379731],0%,0%,0%,0%,48%,50%,44%,78%,2%,0%,,,,,,,,,,
Cc1cccc(-c2nc(Nc3ccc4ncsc4c3)c3ccccc3n2)n1 [GW867588],0%,15%,39%,0%,1%,14%,0%,0%,0%,0%,,,,,,,,,,
CCCCCc1nc2c(N)ncnc2n1CCCCC [SKF-97255],20%,0%,19%,0%,0%,0%,0%,0%,13%,0%,,,,,,,,,,
COc1cc2c(cc1OCCN1CCN(C)CC1)ncc1c3ccc(C#N)cc3[nH]c21,0%,91%,8%,0%,2%,99.8%,97.2%,83%,0%,34%,,,,,,,,,,
Cc1c(Cn2c(C)nn3c(=O)cc(N4CCOC(C)C4)nc23)cccc1C(F)(F)F (stereo not drawn) [GSK2344444],0%,0%,9%,7%,0%,0%,0%,0%,6%,17%,,,,,,,,,,
O=C(NCCNc1ccnc(Nc2ccc(F)cc2)n1)Nc1ccccc1F [GSK1379880],0%,0%,0%,8%,5%,0%,18%,13%,24%,0%,,,,,,,,,,
NS(=O)(=O)c1cccc(-c2ccc3ncc(N4CCOCC4)nc3c2)c1 [GSK1535721],8%,34%,0%,2%,14%,37%,0%,5%,0%,0%,,,,,,,,,,
